Entries with a potency or affinity are not part of this list.
The compounds below were run on Klebsiella pneumoniae. Settings: Concentration 32 ug.mL-1;; ASSAY_TEST Inhibition of Bacterial Growth; detection method Absorption (OD600); MEDIA CAMHB; plate type 384well; NBS; CORNING #3640; time 18 hr.

SMILES | Inhibition [%]
Cc1ccc2c(c1)N(C(=O)Cn1nc3ccc(SCc4ccc(Cl)cc4)nn3c1=O)CCO2 | 7.49
COc1ccc(Cl)cc1NC(=O)CSc1nnc2c(=O)n(-c3ccc(C)c(C)c3)ccn12 | 15.8
CCOc1ccc(-n2ccn3c(SC(CC)C(=O)Nc4cc(F)ccc4F)nnc3c2=O)cc1 (stereo not drawn) | 11.22
Cc1cccc(NC(=O)Cn2nc3ccc(-c4ccccc4)nn3c2=O)c1 | 6.7
Cc1ccc(-c2ccc3nn(Cc4nc(-c5ccc(Cl)cc5)no4)c(=O)n3n2)cc1C | 7.1
Cc1[nH]c2ccccc2c1C(=O)CSc1nnc2c(=O)n(-c3ccc(F)c(F)c3)ccn12 | 14.26
O=c1c2nnc(SCc3ccccc3Cl)n2ccn1-c1ccc(F)c(F)c1 | 8.56
CCC(Sc1nnc2c(=O)n(-c3cccc(OC)c3)ccn12)C(=O)Nc1cc(OC)cc(OC)c1 (stereo not drawn) | 9.6
O=C(Cn1nc2ccc(SCc3ccc(Cl)cc3)nn2c1=O)NC1CCCCC1 | 3.63
Cc1nnc2c(SCC(=O)Nc3ccc(C#N)cc3)nc3ccccc3n12 | 5.06
O=C(Cn1nc2c3cc(-c4ccccc4)nn3ccn2c1=O)N1CCN(c2ccccc2F)CC1 | 9.85
Cc1oc(-c2ccccc2)nc1CSc1nc2ccccc2n2c(C)nnc12 | 7.15
COc1cccc(CNC(=O)CCc2nnc3ccc(-c4ccc(C)cc4)nn23)c1 | 5.64
COc1cccc(-n2ccn3c(=O)n(Cc4ccc([N+](=O)[O-])cc4)nc3c2=O)c1 | 8.52
O=C(CSc1nc2ccccc2n2c(-c3ccccc3)nnc12)Nc1ccc(Br)cc1 | 12.64
COc1ccc(NC(=O)c2ccc3nn(CC(=O)Nc4ccc(C(C)=O)cc4)c(=O)n3c2)cc1 | 4.63
Cc1nnc2c(S(=O)(=O)N(Cc3ccccc3F)c3cc(F)cc(F)c3)cccn12 | 1.21
CCc1ccccc1Sc1nccn2c(=O)n(CC(=O)N3CCN(c4ccccc4F)CC3)nc12 | 1.78
CCCNC(=O)Cn1nc2n(Cc3cccs3)c(=O)c3sccc3n2c1=O | 9.05
CCc1nnc2c(S(=O)(=O)N(Cc3cccc(Cl)c3)c3ccccc3)cccn12 | -7.54

SMILES | Inhibition [%]
CCc1ccc(N(Cc2ccc(C)cc2)S(=O)(=O)c2cccn3cnnc23)cc1 | -0.39
CCOC(=O)c1ccc(NC(=O)Cn2nc3c4cc(-c5ccc(C)cc5)nn4ccn3c2=O)cc1 | -1.86
CSc1ccc(CNC(=O)Cn2nc3c(Oc4cccc(C)c4C)nccn3c2=O)cc1 | 12.69
COc1ccc(CCNC(=O)Cn2nc3c(N4CCOCC4)nccn3c2=O)cc1OC | 17.72
Cc1cc(C)c(NC(=O)CSc2nc3ccccc3n3c(C)nnc23)c(C)c1 | 10.14
CCc1nnc2c(S(=O)(=O)N(Cc3ccc(F)cc3)c3ccc(Cl)cc3)cccn12 | 7.23
Cc1cccc(N(Cc2ccc(F)cc2)S(=O)(=O)c2cccn3c(C)nnc23)c1 | 7.81
COc1ccccc1NC(=O)Cn1nc2c3cc(-c4ccc(C)c(C)c4)nn3ccn2c1=O | 17.54
COc1ccc(NC(=O)Cn2nc3c(Oc4cccc(OC)c4)nccn3c2=O)cc1 | 3.68
CC(C)NC(=O)CCn1c(=O)c2cc(Cl)ccc2n2c(=O)n(CC#N)nc12 | 4.55
CC(C)Cn1c(=O)c2sccc2n2c(=O)n(CC(=O)NC(C)(C)C)nc12 | 2.39
CCc1nnc2c(S(=O)(=O)N(Cc3ccc(C)cc3)c3ccc(C(C)C)cc3)cccn12 | 10.84
COC(=O)c1ccc(NC(=O)CSc2nc3ccccc3n3c(C(C)C)nnc23)cc1 | 12.96
COc1cc(Cl)c(C)cc1NC(=O)Cn1nc2ccc(SC(C)(C)C)nn2c1=O | 11.93
COc1cccc(Oc2nccn3c(=O)n(CC(=O)Nc4ccccc4C(F)(F)F)nc23)c1 | 12.08
O=C(CSc1nc2ccccc2n2cnnc12)Nc1ccc2c(c1)OCO2 | 0.58
O=C(Cn1nc2c(SC3CCCCC3)nccn2c1=O)Nc1ccc(Br)cc1 | 6.54
O=C(Cn1nc2c(SC3CCCCC3)nccn2c1=O)Nc1ccc(F)cc1 | 10.22
CCc1ccccc1Sc1nccn2c(=O)n(CC(=O)N3CCN(c4ccc(F)cc4)CC3)nc12 | 3.21

Each compound was assayed on Candida albicans. Settings: Concentration 32 ug.mL-1; ASSAY_TEST Inhibition of Fungal Growth; detection method Absorption (OD530).

SMILES | Inhibition [%]
Cc1ccc2c(c1)N(C(=O)Cn1nc3ccc(SCc4ccc(Cl)cc4)nn3c1=O)CCO2 | 29.58
COc1ccc(Cl)cc1NC(=O)CSc1nnc2c(=O)n(-c3ccc(C)c(C)c3)ccn12 | 0.63
CCOc1ccc(-n2ccn3c(SC(CC)C(=O)Nc4cc(F)ccc4F)nnc3c2=O)cc1 (stereo not drawn) | 0.62
Cc1cccc(NC(=O)Cn2nc3ccc(-c4ccccc4)nn3c2=O)c1 | 4.41
Cc1ccc(-c2ccc3nn(Cc4nc(-c5ccc(Cl)cc5)no4)c(=O)n3n2)cc1C | 1.35
Cc1[nH]c2ccccc2c1C(=O)CSc1nnc2c(=O)n(-c3ccc(F)c(F)c3)ccn12 | 1.72
O=c1c2nnc(SCc3ccccc3Cl)n2ccn1-c1ccc(F)c(F)c1 | 3.72
CCC(Sc1nnc2c(=O)n(-c3cccc(OC)c3)ccn12)C(=O)Nc1cc(OC)cc(OC)c1 (stereo not drawn) | -0.37
O=C(Cn1nc2ccc(SCc3ccc(Cl)cc3)nn2c1=O)NC1CCCCC1 | 3.05
Cc1nnc2c(SCC(=O)Nc3ccc(C#N)cc3)nc3ccccc3n12 | -1.44
O=C(Cn1nc2c3cc(-c4ccccc4)nn3ccn2c1=O)N1CCN(c2ccccc2F)CC1 | 1.75
Cc1oc(-c2ccccc2)nc1CSc1nc2ccccc2n2c(C)nnc12 | 9.66
COc1cccc(CNC(=O)CCc2nnc3ccc(-c4ccc(C)cc4)nn23)c1 | 2.05
COc1cccc(-n2ccn3c(=O)n(Cc4ccc([N+](=O)[O-])cc4)nc3c2=O)c1 | 4.1
O=C(CSc1nc2ccccc2n2c(-c3ccccc3)nnc12)Nc1ccc(Br)cc1 | 10.16
COc1ccc(NC(=O)c2ccc3nn(CC(=O)Nc4ccc(C(C)=O)cc4)c(=O)n3c2)cc1 | 12.89
Cc1nnc2c(S(=O)(=O)N(Cc3ccccc3F)c3cc(F)cc(F)c3)cccn12 | 0.25
CCc1ccccc1Sc1nccn2c(=O)n(CC(=O)N3CCN(c4ccccc4F)CC3)nc12 | 4.04
CCCNC(=O)Cn1nc2n(Cc3cccs3)c(=O)c3sccc3n2c1=O | -0.4
CCc1nnc2c(S(=O)(=O)N(Cc3cccc(Cl)c3)c3ccccc3)cccn12 | 2.13

SMILES | Inhibition [%]
CCc1ccc(N(Cc2ccc(C)cc2)S(=O)(=O)c2cccn3cnnc23)cc1 | 4.26
CCOC(=O)c1ccc(NC(=O)Cn2nc3c4cc(-c5ccc(C)cc5)nn4ccn3c2=O)cc1 | 7.19
CSc1ccc(CNC(=O)Cn2nc3c(Oc4cccc(C)c4C)nccn3c2=O)cc1 | 0.27
COc1ccc(CCNC(=O)Cn2nc3c(N4CCOCC4)nccn3c2=O)cc1OC | 2.21
Cc1cc(C)c(NC(=O)CSc2nc3ccccc3n3c(C)nnc23)c(C)c1 | 1.31
CCc1nnc2c(S(=O)(=O)N(Cc3ccc(F)cc3)c3ccc(Cl)cc3)cccn12 | 3.47
Cc1cccc(N(Cc2ccc(F)cc2)S(=O)(=O)c2cccn3c(C)nnc23)c1 | 3.26
COc1ccccc1NC(=O)Cn1nc2c3cc(-c4ccc(C)c(C)c4)nn3ccn2c1=O | -1.16
COc1ccc(NC(=O)Cn2nc3c(Oc4cccc(OC)c4)nccn3c2=O)cc1 | 3.75
CC(C)NC(=O)CCn1c(=O)c2cc(Cl)ccc2n2c(=O)n(CC#N)nc12 | 6.33
CC(C)Cn1c(=O)c2sccc2n2c(=O)n(CC(=O)NC(C)(C)C)nc12 | -0.9
CCc1nnc2c(S(=O)(=O)N(Cc3ccc(C)cc3)c3ccc(C(C)C)cc3)cccn12 | 9.31
COC(=O)c1ccc(NC(=O)CSc2nc3ccccc3n3c(C(C)C)nnc23)cc1 | 4.43
COc1cc(Cl)c(C)cc1NC(=O)Cn1nc2ccc(SC(C)(C)C)nn2c1=O | 3.05
COc1cccc(Oc2nccn3c(=O)n(CC(=O)Nc4ccccc4C(F)(F)F)nc23)c1 | 1.07
O=C(CSc1nc2ccccc2n2cnnc12)Nc1ccc2c(c1)OCO2 | 2.55
O=C(Cn1nc2c(SC3CCCCC3)nccn2c1=O)Nc1ccc(Br)cc1 | 6.38
O=C(Cn1nc2c(SC3CCCCC3)nccn2c1=O)Nc1ccc(F)cc1 | 0.1
CCc1ccccc1Sc1nccn2c(=O)n(CC(=O)N3CCN(c4ccc(F)cc4)CC3)nc12 | 4.71
